# Where two headings read alike, the source gives them in different places.
# What was measured:
# PIKFYVE = details: concentration: 1 μM, replicates: in singlicate; n = 1
# PIM1 = details: concentration: 1 μM, replicates: in singlicate; n = 1
# PIM2 = details: concentration: 1 μM, replicates: in singlicate; n = 1
# PIM3 = details: concentration: 1 μM, replicates: in singlicate; n = 1
# PIP5K1A = details: concentration: 1 μM, replicates: in singlicate; n = 1
# PIP5K1C = details: concentration: 1 μM, replicates: in singlicate; n = 1
# PIP5K2B = details: concentration: 1 μM, replicates: in singlicate; n = 1
# PIP5K2C = tested on: T1, PIP5K2C; details: concentration: 1 μM, replicates: in singlicate; n = 1
# T1 construct: gene PIP4K2C
# PKAC-alpha = tested on: T2, PKAC-alpha; details: concentration: 1 μM, replicates: in singlicate; n = 1
# T2 construct: gene PRKACA
# PKAC-beta = tested on: T3, PKAC-beta; details: concentration: 1 μM, replicates: in singlicate; n = 1
# T3 construct: gene PRKACB
# PKMYT1 = details: concentration: 1 μM, replicates: in singlicate; n = 1
# PKN1 = details: concentration: 1 μM, replicates: in singlicate; n = 1
# PKN2 = details: concentration: 1 μM, replicates: in singlicate; n = 1
# PLK1 = details: n = 1
# PLK2 = details: concentration: 1 μM, replicates: in singlicate; n = 1
# PLK3 = details: concentration: 1 μM, replicates: in singlicate; n = 1
# PLK4 = details: concentration: 1 μM, replicates: in singlicate; n = 1
# PRKCD = details: concentration: 1 μM, replicates: in singlicate; n = 1
# PRKCE = details: concentration: 1 μM, replicates: in singlicate; n = 1
# PRKCH = details: concentration: 1 μM, replicates: in singlicate; n = 1
# [1] = concentration: 1 μM, replicates: in singlicate
# 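Further: KINOMEscan kinase panel screen.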
structure (smiles),measurement,setting,value
O=C(NOCC1CC1)c1ccc(F)c(F)c1Nc1ccc(I)cc1Cl,%Inh,PIKFYVE,40%
same,%Inh,PIM1,0%
same,%Inh,PIM2,0%
same,%Inh,PIM3,0%
same,%Inh,PIP5K1A,0%
same,%Inh,PIP5K1C,3%
same,%Inh,PIP5K2B,0%
same,%Inh,PIP5K2C,0%
same,%Inh,PKAC-alpha,0%
same,%Inh,PKAC-beta,0%
same,%Inh,PKMYT1,0%
same,%Inh,PKN1,0%
same,%Inh,PKN2,0%
same,%Inh,PLK1; [1],0%
same,%Inh,PLK2,8%
same,%Inh,PLK3,0%
same,%Inh,PLK4,0%
same,%Inh,PRKCD,3%
same,%Inh,PRKCE,28%
same,%Inh,PRKCH,0%
Cc1cccc(-c2nc(-c3ccc(S(C)(=O)=O)cc3)sc2-c2ccncc2)c1,%Inh,PIKFYVE,25%
same,%Inh,PIM1,13%
same,%Inh,PIM2,2%
same,%Inh,PIM3,12%
same,%Inh,PIP5K1A,22%
same,%Inh,PIP5K1C,2%
same,%Inh,PIP5K2B,55%
same,%Inh,PIP5K2C,0%
same,%Inh,PKAC-alpha,0%
same,%Inh,PKAC-beta,0%
same,%Inh,PKMYT1,20%
same,%Inh,PKN1,17%
same,%Inh,PKN2,0%
same,%Inh,PLK1; [1],0%
same,%Inh,PLK2,8%
same,%Inh,PLK3,6%
same,%Inh,PLK4,10%
same,%Inh,PRKCD,24%
same,%Inh,PRKCE,7%
same,%Inh,PRKCH,10%
CC(C)(C)n1cnc2c(N)ncnc21 [SKF-97359],%Inh,PIKFYVE,51%
same,%Inh,PIM1,0%
same,%Inh,PIM2,0%
same,%Inh,PIM3,0%
same,%Inh,PIP5K1A,32%
same,%Inh,PIP5K1C,51%
same,%Inh,PIP5K2B,24%
same,%Inh,PIP5K2C,34%
same,%Inh,PKAC-alpha,0%
same,%Inh,PKAC-beta,20%
same,%Inh,PKMYT1,0%
same,%Inh,PKN1,0%
same,%Inh,PKN2,0%
same,%Inh,PLK1; [1],0%
same,%Inh,PLK2,0%
same,%Inh,PLK3,0%
same,%Inh,PLK4,0%
same,%Inh,PRKCD,1%
same,%Inh,PRKCE,0%
same,%Inh,PRKCH,0%
Cc1cccc(Cn2ccn3c(=O)cc(N4CCOCC4)nc23)c1 [GSK2297542],%Inh,PIKFYVE,0%
same,%Inh,PIM1,29%
same,%Inh,PIM2,0%
same,%Inh,PIM3,13%
same,%Inh,PIP5K1A,0%
same,%Inh,PIP5K1C,36%
same,%Inh,PIP5K2B,2%
same,%Inh,PIP5K2C,6%
same,%Inh,PKAC-alpha,16%
same,%Inh,PKAC-beta,1%
same,%Inh,PKMYT1,16%
same,%Inh,PKN1,0%
same,%Inh,PKN2,0%
same,%Inh,PLK1; [1],14%
same,%Inh,PLK2,0%
same,%Inh,PLK3,0%
same,%Inh,PLK4,0%
same,%Inh,PRKCD,9%
same,%Inh,PRKCE,2%
same,%Inh,PRKCH,31%
CCc1nc(-c2cccc(C)c2)c(-c2ccnc(NCc3ccccc3)c2)s1,%Inh,PIKFYVE,0%
same,%Inh,PIM1,21%
same,%Inh,PIM2,0%
same,%Inh,PIM3,25%
same,%Inh,PIP5K1A,0%
same,%Inh,PIP5K1C,14%
same,%Inh,PIP5K2B,38%
same,%Inh,PIP5K2C,0%
same,%Inh,PKAC-alpha,0%
same,%Inh,PKAC-beta,0%
same,%Inh,PKMYT1,5%
same,%Inh,PKN1,14%
same,%Inh,PKN2,0%
same,%Inh,PLK1; [1],0%
same,%Inh,PLK2,7%
same,%Inh,PLK3,6%
same,%Inh,PLK4,0%
same,%Inh,PRKCD,16%
same,%Inh,PRKCE,0%
same,%Inh,PRKCH,0%
Cc1cccc(-c2nc(Nc3ccc4ncsc4c3)c3ccccc3n2)n1 [GW867588],%Inh,PIKFYVE,54%
same,%Inh,PIM1,9%
same,%Inh,PIM2,0%
same,%Inh,PIM3,16%
same,%Inh,PIP5K1A,27%
same,%Inh,PIP5K1C,4%
same,%Inh,PIP5K2B,0%
same,%Inh,PIP5K2C,18%
same,%Inh,PKAC-alpha,11%
same,%Inh,PKAC-beta,21%
same,%Inh,PKMYT1,9%
same,%Inh,PKN1,14%
same,%Inh,PKN2,0%
same,%Inh,PLK1; [1],12%
same,%Inh,PLK2,19%
same,%Inh,PLK3,16%
same,%Inh,PLK4,14%
same,%Inh,PRKCD,7%
same,%Inh,PRKCE,27%
same,%Inh,PRKCH,0%
Cc1c(Cn2c(C)nn3c(=O)cc(N4CCOC(C)C4)nc23)cccc1C(F)(F)F (centres unmarked) [GSK2344444],%Inh,PIKFYVE,46%
same,%Inh,PIM1,11%
same,%Inh,PIM2,0%
same,%Inh,PIM3,0%
same,%Inh,PIP5K1A,0%
same,%Inh,PIP5K1C,0%
same,%Inh,PIP5K2B,0%
same,%Inh,PIP5K2C,0%
same,%Inh,PKAC-alpha,4%
same,%Inh,PKAC-beta,17%
same,%Inh,PKMYT1,0%
same,%Inh,PKN1,0%
same,%Inh,PKN2,0%
same,%Inh,PLK1; [1],0%
same,%Inh,PLK2,0%
same,%Inh,PLK3,0%
same,%Inh,PLK4,0%
same,%Inh,PRKCD,0%
same,%Inh,PRKCE,0%
same,%Inh,PRKCH,0%
COc1ccc(S(=O)(=O)NC2CCN(c3cc(C)nc(Nc4cccc(C#N)c4)n3)CC2)cc1.O=C(O)C(F)(F)F [GSK1653539],%Inh,PIKFYVE,0%
same,%Inh,PIM1,25%
same,%Inh,PIM2,0%
same,%Inh,PIM3,0%
same,%Inh,PIP5K1A,0%
same,%Inh,PIP5K1C,11%
same,%Inh,PIP5K2B,0%
same,%Inh,PIP5K2C,37%
same,%Inh,PKAC-alpha,0%
same,%Inh,PKAC-beta,0%
same,%Inh,PKMYT1,0%
same,%Inh,PKN1,0%
same,%Inh,PKN2,0%
same,%Inh,PLK1; [1],0%
same,%Inh,PLK2,0%
same,%Inh,PLK3,0%
same,%Inh,PLK4,0%
same,%Inh,PRKCD,0%
same,%Inh,PRKCE,0%
same,%Inh,PRKCH,11%
Cc1c2ccc(N(C)c3ccnc(Nc4cccc(S(N)(=O)=O)c4)n3)cc2nn1Cc1ccccc1.Cl.Cl [GW787226],%Inh,PIKFYVE,0%
same,%Inh,PIM1,0%
same,%Inh,PIM2,0%
same,%Inh,PIM3,0%
same,%Inh,PIP5K1A,0%
same,%Inh,PIP5K1C,0%
same,%Inh,PIP5K2B,0%
same,%Inh,PIP5K2C,0%
same,%Inh,PKAC-alpha,17%
same,%Inh,PKAC-beta,4%
same,%Inh,PKMYT1,0%
same,%Inh,PKN1,0%
same,%Inh,PKN2,0%
same,%Inh,PLK1; [1],0%
same,%Inh,PLK2,0%
same,%Inh,PLK3,15%
same,%Inh,PLK4,50%
same,%Inh,PRKCD,0%
same,%Inh,PRKCE,0%
same,%Inh,PRKCH,0%
COc1cc2ncn(-c3cc(OCc4sccc4Cl)c(C(N)=O)s3)c2cc1OC [GSK448459],%Inh,PIKFYVE,0%
same,%Inh,PIM1,11%
same,%Inh,PIM2,0%
same,%Inh,PIM3,0%
same,%Inh,PIP5K1A,41%
same,%Inh,PIP5K1C,79%
same,%Inh,PIP5K2B,20%
same,%Inh,PIP5K2C,50%
same,%Inh,PKAC-alpha,0%
same,%Inh,PKAC-beta,0%
same,%Inh,PKMYT1,0%
same,%Inh,PKN1,0%
same,%Inh,PKN2,0%
same,%Inh,PLK1; 1 µM,100%
same,%Inh,PLK2,99.5%
same,%Inh,PLK3,99.5%
same,%Inh,PLK4,4%
same,%Inh,PRKCD,0%
same,%Inh,PRKCE,0%
same,%Inh,PRKCH,0%
